# Hits are enriched below; roughly 8% of the tested compounds scored in any of these assays.
# SW480 rereplic = inducers of DNA re-replication in SW480 colon cancer cells. SW480 DNA re-replication, Hoechst DNA content imaging, 48 h. Potency, µM (top dose mostly 46.1 µM), inactives show at the top dose re-replication activation, most hits filed as activators. 340,000 tested, 1.8% active. AID 624297; also: % of control where 0% means no effect; nearly all actives have a fitted effect of over 55% in size
#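 250 cells/well; 23 nL cpd via pin tool; 48 hr, 37 C, 5% CO2; Hoechst 40 min; imager read of total nuclear intensity, ex 405/em 500-530 nm.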
# KB-V1 MDR tox = KB-V1 MDR subline cytotoxicity. Potency, µM (titrated, usually from 46.1 µM), usual class: cytotoxic. KB-V1 MDR cells viability, CellTiter-Glo, 72 h. 400,000 tested, 3.4% active; also: % is scaled to controls: 0 for no effect and ±100 for the full control effect; nearly all actives have a fitted effect of over 60% in size
#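 KB-V1 cells (P-gp-expressing MDR subline of KB-3-1) in phenol-red-free DMEM with 10% FBS were exposed to library compounds over a concentration series for 72 h at 37 degrees C. Viability read by CellTiter-Glo luminescence; concentration-effect curves fitted after normalization.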
# HT1080-NT tox = kills 2HG-producing HT-1080-NT fibrosarcoma cells; HT-1080-NT fibrosarcoma viability, CellTiter-Glo ATP luminescence, 48 h; Potency, µM (series often up to 46.1 µM), inactives show at the top dose activity, negative = less viability, usual class: cytotoxic; 360,000 tested, 1.6% active; AID 686970;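 also: NT is the 2HG producing partner of a matched IDH1 knockdown line; 0% = DMSO-treated cells and -100% = media-only wells without cells; nearly all actives have a fitted effect of over 55% in size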
#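 750 cells/well, RPMI + 5% FBS; 2 h settle, compound pin-transfer, 48 h at 37 degrees C. CellTiter-Glo 10 min RT, luminescence. Normalized to DMSO and media-only wells.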
# HT1080 IDH1KD tx = HT-1080 IDH1 knockdown cell toxicity (counter line) | HT-1080 IDH1 knockdown viability, ATP luminescence, 48 h | Potency, µM (highest dose often 46.1 µM), inactives show top-dose activity, negative = toxicity, hits mostly cytotoxic | 360,000 tested, 2% active | AID 686971;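 also: 0% = DMSO wells and -100% = cell-free medium wells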
#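 CellTiter-Glo luminescence after 48 h compound exposure at 37 degrees C of IDH1-knockdown HT-1080 cells in 5% FBS RPMI. %Activity scaled between DMSO wells and cell-free media wells, with curves fitted and assigned curve classes.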
# MCF10A rereplic = DNA re-replication induction in MCF 10a cells; AID 624296; Potency, µM (titrated, usually from 46.1 µM), for inactives: top-dose activity, positive = re-replication, usual class: activators; MCF 10A DNA re-replication, Hoechst nuclear intensity, 48 h; 350,000 tested, 2.9% active; also: % of control where 0% means no effect; nearly all actives have a fitted effect of over 50% in size
# KB-3-1 tox = KB-3-1 parental cell cytotoxicity. KB-3-1 viability, CellTiter-Glo ATP luminescence, 72 h. Potency, µM (top dose mostly 46.1 µM), most hits filed as cytotoxic. 400,000 tested, 1.4% active; also: % is scaled to controls: 0 for no effect and ±100 for the full control effect; nearly all actives have a fitted effect of over 60% in size
#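 Using CellTiter-Glo luminescence, growth of non-resistant KB-3-1 adenocarcinoma cells is assessed 72 h after pin-tool compound addition at 37 °C. Normalized responses across the concentration series yield fitted curves.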
# An asterisk follows results filed as active; i = inactive; ? = inconclusive; . = not tested or not shown. Calls follow the shape of the dose curve; as a rule, active = well fitted curve in the direction sought with a large enough effect; inconclusive = small, poorly fitted or top-dose-only effect, or another doubt; inactive = no such curve, though single readings can be large; an effect the other way counts as inactive or inconclusive. Potency is read from the fitted curve at half-maximal effect.
SMILES,SW480 rereplic,KB-V1 MDR tox,HT1080-NT tox,HT1080 IDH1KD tx,MCF10A rereplic,KB-3-1 tox
O=C(Nc1ccsc1C(=O)NC1CCCCC1)c1ccccc1,3%,4.6µM*,-22%,-21%,12%,i
O=C(/C=C/c1ccccc1)/C=C/c1ccccc1,21µM*,?,-17%,?,3.3µM*,?
CCOC(=O)N1CCC(n2c(SCC(=O)N3CCC(C)CC3)nc3ccccc3c2=O)CC1,12%,21µM*,-5%,-18%,?,?
CCCCC[C@H](C)N1C[C@H](COCc2ccccc2)Oc2cc(N3CC[C@H](O)C3)ccc2S1(=O)=O,.,i,?,?,.,i
COc1ccccc1CN1CC(C(=O)N2CCCCCCC2)CCC1=O (stereo unspecified),-4%,?,14%,18%,4%,i
CC1(C)NC(=O)N(CCOCCOc2ccc3ccccc3c2Br)C1=O,-1%,21µM*,-16%,?,11%,i
CC(C)C(=O)Nc1cccc(-c2cnc3ccccc3n2)c1,4%,13µM*,13%,-5%,-5%,i
COc1ccc(N2CCN(C(=O)CCS(=O)(=O)c3ccc4c(c3)CCN4C(=O)C3CC3)CC2)cc1,5.8µM*,i,3%,-5%,?,i
COc1ccc(-c2nc(Cn3c(SCc4ccc(C)cc4)nc4ccncc43)c(C)o2)cc1OC,1%,i,?,?,?,i
Cc1cc(C)n(CC(O)Cn2c3ccccc3c3ccccc32)n1 (stereo unspecified),6%,i,-15%,?,?,i
C=CCNC(=S)N/N=C/c1ccc(-c2ccc(OC)cc2)o1,?,7.3µM*,?,?,21µM*,?
O=C(/C=C/c1ccccc1)c1ccc2ccccc2c1,141%,i,23µM*,?,?,i
CC1CC(C)CN(C(=O)COC(=O)c2ccc3c(c2)OCO3)C1 (stereo unspecified),-2%,i,2%,0%,2%,i
CCCCOC(=O)C1=C(C)Nc2ncnn2C1c1ccc(OCC)c(OC)c1 (stereo unspecified),0%,4.6µM*,7%,7%,0%,i
O=C(CSc1nc2ccccc2c(=O)n1Cc1ccc(C(=O)NC2CC2)cc1)NCc1ccco1,-7%,i,-2%,-11%,8%,?
O=C(Nc1ccccc1)c1ccc(=O)[nH]n1,-14%,i,14%,29%,-1%,i
NC(Cc1ccc(F)cc1)c1csc(Nc2cc(Oc3ccccc3)ncn2)n1 (stereo unspecified),.,?,?,16µM*,.,?
Cc1cc(=O)[nH]c(SCC(=O)Nc2nc3c(s2)CCCC3)n1,-3%,i,-6%,-5%,0%,i
CCOC(=O)c1c(/N=C/N(C)C)sc(C)c1C,-7%,i,-2%,14%,1%,i
O=C(Nc1cc(S(=O)(=O)N2CCCCCC2)ccc1OCC(F)(F)F)C1CCC1,-6%,?,-23%,-26%,?,i
CCOC(=O)c1c(C=O)c2ccccc2n1CC,-37%,i,-3%,2%,-9%,i
CCCn1c2ccccc2c2cnn(CC(=O)NCCCN3CCN(c4ccccc4)CC3)c(=O)c21,?,i,18µM*,?,?,i
Cc1c(NC(=O)c2ccc(N(Cc3ccccc3)S(C)(=O)=O)cc2)c(=O)n(-c2ccccc2)n1C,-3%,i,17%,20%,3%,i
CCN(CC)CCn1c(=N)n(CC(O)COc2ccccc2)c2ccccc21 (stereo unspecified),21µM*,i,16µM*,?,22%,i
COc1cccc(OCc2cc(C3Nc4ccccc4C(=O)N3Cc3ccco3)ccc2OC)c1 (stereo unspecified),1%,4.1µM*,-1%,0%,19%,i
SMILES,SW480 rereplic,KB-V1 MDR tox,HT1080-NT tox,HT1080 IDH1KD tx,MCF10A rereplic,KB-3-1 tox
COC(=O)/C(=N/Nc1ccc(C)cc1)N1CCCc2ccccc21,24%,?,-3%,-4%,?,i
Cc1nn(-c2ccccc2)c2c1C(O)n1c(nc3ccccc31)S2 (stereo unspecified),-3%,18µM*,5%,0%,16µM*,i
Cc1ccc(-c2nc(C=Nc3cccc(C)c3)c(O)o2)cc1,?,i,5%,18%,?,i
CCc1cc(-c2nnn(CCC3COCCO3)c2CC)ccc1-c1cn(CCc2c[nH]c3ccccc23)nn1 (stereo unspecified),.,i,-35%,?,.,i
COc1ccc(C(=O)NN/C=C/C(=O)c2ccc(Br)cc2)cc1,.,i,-18%,-26%,.,i
COc1cc(/C=N/NC(=O)CCN2CCCCC2)ccc1O,-4%,i,2%,0%,-1%,i
Cc1cccc(COCC(Cc2ccccc2)N2CCN(C(=O)c3ccc(C(F)(F)F)cc3)CCC2=O)c1 (stereo unspecified),7%,12µM*,-2%,-29%,?,21µM*
CN(CC(=O)O)S(=O)(=O)c1ccc2c(c1)n(C)c(=O)c(=O)n2C,7%,i,18%,16%,-4%,i
N#Cc1ccc(/C=C/C(=O)c2ccccc2)cc1,0%,i,?,?,21µM*,i
CCCCN(CCCNC(=O)Cn1ncc2ccsc2c1=O)Cc1ccccc1,0%,i,2%,0%,2%,i
CCOC(=O)Nc1ccc2c(CNC(C)c3ccccc3OC)cc(=O)oc2c1 (stereo unspecified),24%,i,-2%,-7%,18µM*,i
CCNC(=O)COC(=O)c1cc(=O)[nH]c2ccccc12,-14%,i,10%,-12%,9%,i
COc1cc(OC)c(C(=O)OCC(=O)N2CCN(S(=O)(=O)c3ccc(C)cc3C)CC2)cc1OC,3%,16µM*,13%,0%,0%,i
CC[C@@]12CCCN3CCc4c(n(c5ccccc45)C(=O)C1)[C@H]32,11µM*,.,.,.,?,.
CCCCn1c(N)c(N(CCC(C)C)C(=O)c2ccc([N+](=O)[O-])s2)c(=O)[nH]c1=O,?,i,-17%,-14%,23µM*,i
COc1ccc(Nc2ncnc3onc(-c4ccc(Cl)cc4)c23)cc1Cl,.,i,.,.,.,10µM*
COc1cc(OC)cc(C(=O)NC(C(=O)Nc2ccc3c(c2)OCCO3)C(C)C)c1 (stereo unspecified),-10%,i,3%,1%,10%,i
